# Activity calls are given as the source filed them. How the source made its calls: active means hit-call score of the fitted dose curve at least 0.9, where 1 is the maximum; inactive means score below 0.9.
# Legend:
# Settings in all cases: mRNA level, 48 h; actives raise or lower the signal
# [1] = read-out: Glutathione S-Transferase (GSTA2), GSTA2 (gene 2939); experiment: LTEA_HepaRG_GSTA2: Life Technologies and Expression Analysis (LTEA) Assay for Glutathione S-Transferase (GSTA2) using HepaRG (AID 2283497)
# In short: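 qRT-PCR readout of GSTA2 transcript, normalized to three housekeeping genes, fitted bidirectionally against 0.5% DMSO baseline. Differentiated HepaRG cells received compound for 48 h at 8 concentrations (top 100 uM, half-log steps).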
# [2] = read-out: Glutamate-cysteine ligase catalytic (GCLC), GCLC (gene 2729); experiment: LTEA_HepaRG_GCLC: Life Technologies and Expression Analysis (LTEA) Assay for Glutamate-cysteine ligase catalytic (GCLC) using HepaRG (AID 2283498)
# In short: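 HepaRG, 48 h exposure, 8-pt half-log series from 100 uM, 0.5% DMSO vehicle; TaqMan qRT-PCR for GCLC mRNA, housekeeping-normalized; bidirectional curve fit vs DMSO baseline.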
# [3] = read-out: growth arrest and DNA damage 45 (GADD45G), GADD45G (gene 10912); experiment: LTEA_HepaRG_GADD45G: Life Technologies and Expression Analysis (LTEA) Assay for growth arrest and DNA damage 45 (GADD45G) using HepaRG (AID 2283499)
# In short: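 HepaRG, 48 h exposure, top 100 uM, half-log 8-point series, 0.5% DMSO vehicle, duplicates. Readout: GADD45G transcript by qRT-PCR (Fluidigm array), housekeeping-normalised (ACTB/GAPDH/POLR2A). Bidirectional curve fit vs DMSO baseline.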
# [4] = read-out: Glutamate-cysteine ligase regulatory (GCLM), GCLM (gene 2730); experiment: LTEA_HepaRG_GCLM: Life Technologies and Expression Analysis (LTEA) Assay for Glutamate-cysteine ligase regulatory (GCLM) using HepaRG (AID 2283500)
# In short: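 HepaRG, 48 h dosing, 100 uM top, half-log x8, 0.5% DMSO vehicle. Readout: GCLM mRNA by TaqMan qRT-PCR, housekeeping-normalized (ACTB/GAPDH/POLR2A). Curves fit bidirectionally vs DMSO baseline.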
# [5] = read-out: Glutathione S-transferase M3 (GSTM3), GSTM3 (gene 2947); experiment: LTEA_HepaRG_GSTM3: Life Technologies and Expression Analysis (LTEA) Assay for Glutathione S-transferase M3 (GSTM3) using HepaRG (AID 2283501)
# In short: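 qRT-PCR read-out of GSTM3 transcript, normalized to three housekeeping genes, from human HepaRG cells after 48 h chemical exposure. Eight-point half-log series, top 100 uM, 0.5% DMSO vehicle; gain or loss fitted relative to DMSO baseline.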
# [6] = read-out: Heat shock 70 kDa protein 1 (HSPA1A), gene 3303; experiment: LTEA_HepaRG_HSPA1A: Life Technologies and Expression Analysis (LTEA) Assay for Heat shock 70 kDa protein 1 (HSPA1A) using HepaRG (AID 2283502)
# In short: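 HepaRG, 48 h exposure, 8-pt half-log CRC from 100 uM in 0.5% DMSO, duplicates. Readout: TaqMan qRT-PCR of HSPA1A mRNA, housekeeping-normalized (ACTB/GAPDH/POLR2A). Bidirectional fit vs 0.5% DMSO baseline.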
# [7] = read-out: 3-Hydroxy-3-Methylglutaryl-CoA Synthase 2 (HMGCS2), HMGCS2 (gene 3158); experiment: LTEA_HepaRG_HMGCS2: Life Technologies and Expression Analysis (LTEA) Assay for 3-Hydroxy-3-Methylglutaryl-CoA Synthase 2 (HMGCS2) using HepaRG (AID 2283504)
# In short: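 qRT-PCR read-out of HMGCS2 transcript, normalised to three housekeeping genes, in HepaRG cells after 48 h chemical exposure. Eight-point curves from 100 uM, half-log dilutions, 0.5% DMSO vehicle; gain or loss fitted relative to DMSO baseline.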
# [8] = read-out: HGF (gene 3082); experiment: LTEA_HepaRG_HGF: Life Technologies and Expression Analysis (LTEA) Assay for Hepatocyte Growth Facto (HGF) using HepaRG (AID 2283505)
# In short: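 HepaRG, 48 h dosing, 8-pt half-log series from 100 uM in 0.5% DMSO, duplicates. Readout: TaqMan qRT-PCR of HGF mRNA, housekeeping-normalized; bidirectional curve fit vs DMSO baseline.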
# [9] = read-out: Insulin Like Growth Factor 1 (IGF1), IGF1 (gene 3479); experiment: LTEA_HepaRG_IGF1: Life Technologies and Expression Analysis (LTEA) Assay for Insulin Like Growth Factor 1 (IGF1) using HepaRG (AID 2283506)
# In short: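 qRT-PCR readout of IGF1 mRNA, normalized to three housekeeping genes, after 48 h chemical exposure of HepaRG cells. Concentrations: 8-point half-log series, top 100 uM, 0.5% DMSO vehicle. Gain or loss fitted against DMSO baseline.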
# [10] = read-out: Intercellular Adhesion Molecule 1 (ICAM1), ICAM1 (gene 3383); experiment: LTEA_HepaRG_ICAM1: Life Technologies and Expression Analysis (LTEA) Assay for Intercellular Adhesion Molecule 1 (ICAM1) using HepaRG (AID 2283507)
# In short: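 HepaRG, 48 h exposure, 8-pt half-log series from 100 uM, 0.5% DMSO vehicle, duplicates. Readout: TaqMan qRT-PCR mRNA, housekeeping-normalized (ACTB/GAPDH/POLR2A). Bidirectional curve fit vs DMSO baseline.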
# [11] = read-out: Insulin-like growth factor-binding protein 1 (IGFBP1), IGFBP1 (gene 3484); experiment: LTEA_HepaRG_IGFBP1: Life Technologies and Expression Analysis (LTEA) Assay for Insulin-like growth factor-binding protein 1 (IGFBP1) using HepaRG (AID 2283508)
# In short: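 qRT-PCR mRNA read-out (TaqMan, Fluidigm array), normalised to three housekeeping genes; HepaRG cells, 48 h exposure, 8-pt half-log series from 100 uM, 0.5% DMSO vehicle; bidirectional curve fit vs DMSO baseline.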
# [12] = read-out: Interleukin 6 (IL6), IL6 (gene 3569); experiment: LTEA_HepaRG_IL6: Life Technologies and Expression Analysis (LTEA) Assay for Interleukin 6 (IL6) using HepaRG (AID 2283509)
# In short: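 qRT-PCR read-out of IL6 transcript, normalized to three housekeeping genes, after 48 h chemical exposure of HepaRG cells; 8-point half-log series, top 100 uM, 0.5% DMSO vehicle. Bidirectional curve fitting against DMSO baseline.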
# [13] = read-out: Interleukin 6 Receptor (IL6R), IL6R (gene 3570); experiment: LTEA_HepaRG_IL6R: Life Technologies and Expression Analysis (LTEA) Assay for Interleukin 6 Receptor (IL6R) using HepaRG (AID 2283510)
# In short: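 HepaRG, 48 h exposure, 8-pt half-log series, top 100 uM, 0.5% DMSO vehicle, duplicates. Read-out: TaqMan qRT-PCR of IL6R transcript, housekeeping-gene normalized. Gain or loss fitted relative to DMSO baseline.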
# [14] = read-out: Potassium channel subfamily K member 1 (KCNK1), KCNK1 (gene 3775); experiment: LTEA_HepaRG_KCNK1: Life Technologies and Expression Analysis (LTEA) Assay for Potassium channel subfamily K member 1 (KCNK1) using HepaRG (AID 2283511)
# In short: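 HepaRG, 48 h exposure, 8-pt half-log series top 100 uM, 0.5% DMSO vehicle, duplicates. Readout: KCNK1 transcript by qRT-PCR (Fluidigm array), housekeeping-normalized; bidirectional curve fit relative to DMSO baseline.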
# [15] = read-out: Keratin 19 (KRT19), KRT19 (gene 3880); experiment: LTEA_HepaRG_KRT19: Life Technologies and Expression Analysis (LTEA) Assay for Keratin 19 (KRT19) using HepaRG (AID 2283512)
# In short: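 HepaRG, 48 h chemical exposure, 8-pt half-log CRC from 100 uM, 0.5% DMSO vehicle, duplicates. Readout: TaqMan qRT-PCR of KRT19 mRNA, housekeeping-normalized (ACTB/GAPDH/POLR2A). Bidirectional fit vs DMSO baseline.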
# [16] = read-out: JUN Transcription Factor, JUN (gene 3725); experiment: LTEA_HepaRG_JUN: Life Technologies and Expression Analysis (LTEA) Assay for JUN Transcription Factor using HepaRG (AID 2283513)
# In short: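 HepaRG, 48 h exposure, 8-pt half-log series top 100 uM, 0.5% DMSO, duplicate. JUN mRNA by qRT-PCR (Fluidigm), housekeeping-normalized (ACTB/GAPDH/POLR2A); bidirectional curve fit vs DMSO baseline.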
# [17] = read-out: Lipase C (LIPC), LIPC (gene 3990); experiment: LTEA_HepaRG_LIPC: Life Technologies and Expression Analysis (LTEA) Assay for Lipase C (LIPC) using HepaRG (AID 2283514)
# In short: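 HepaRG, 48 h exposure, 8-pt half-log series from 100 uM in 0.5% DMSO, duplicates. Readout: LIPC mRNA by Fluidigm qRT-PCR, housekeeping-normalized (ACTB/GAPDH/POLR2A). Gain or loss fitted bidirectionally against DMSO baseline.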
# [18] = read-out: Lipoprotein lipase (LPL), LPL (gene 4023); experiment: LTEA_HepaRG_LPL: Life Technologies and Expression Analysis (LTEA) Assay for Lipoprotein lipase (LPL) using HepaRG (AID 2283515)
# In short: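 HepaRG, 48 h exposure, 8-pt half-log dilutions from 100 uM, 0.5% DMSO vehicle, duplicates; qRT-PCR (Fluidigm array) of LPL mRNA vs housekeeping genes; bidirectional curve fit relative to DMSO baseline.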
# [19] = read-out: MicroRNA 122 (MIR122), gene 406906; experiment: LTEA_HepaRG_MIR122: Life Technologies and Expression Analysis (LTEA) Assay for MicroRNA 122 (MIR122) using HepaRG (AID 2283516); further: the transcript read is the microRNA miR-122
# In short: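 qRT-PCR read-out (TaqMan, Fluidigm array), normalized to three housekeeping genes; HepaRG cells dosed 48 h at 8 concentrations up to 100 uM in 0.5% DMSO, duplicate; gain or loss fitted against DMSO baseline.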
# [20] = read-out: Hypoxia-inducible factor 1-alpha (Homo sapiens) (UniProt Q16665); experiment: LTEA_HepaRG_HIF1A: Life Technologies and Expression Analysis (LTEA) Assay for Hypoxia-inducible factor 1 (HIF1A) Trancription factor using HepaRG (AID 2283503)
# In short: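 Gain- or loss-of-signal HIF1A mRNA changes are fitted against a DMSO baseline. HepaRG cultures receive eight concentrations, highest 100 uM, for 48 h in serum-free induction medium with 0.5% DMSO.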
# Hypoxia-inducible factor 1-alpha (Homo sapiens), sequence (Q16665 whole entry, looked up): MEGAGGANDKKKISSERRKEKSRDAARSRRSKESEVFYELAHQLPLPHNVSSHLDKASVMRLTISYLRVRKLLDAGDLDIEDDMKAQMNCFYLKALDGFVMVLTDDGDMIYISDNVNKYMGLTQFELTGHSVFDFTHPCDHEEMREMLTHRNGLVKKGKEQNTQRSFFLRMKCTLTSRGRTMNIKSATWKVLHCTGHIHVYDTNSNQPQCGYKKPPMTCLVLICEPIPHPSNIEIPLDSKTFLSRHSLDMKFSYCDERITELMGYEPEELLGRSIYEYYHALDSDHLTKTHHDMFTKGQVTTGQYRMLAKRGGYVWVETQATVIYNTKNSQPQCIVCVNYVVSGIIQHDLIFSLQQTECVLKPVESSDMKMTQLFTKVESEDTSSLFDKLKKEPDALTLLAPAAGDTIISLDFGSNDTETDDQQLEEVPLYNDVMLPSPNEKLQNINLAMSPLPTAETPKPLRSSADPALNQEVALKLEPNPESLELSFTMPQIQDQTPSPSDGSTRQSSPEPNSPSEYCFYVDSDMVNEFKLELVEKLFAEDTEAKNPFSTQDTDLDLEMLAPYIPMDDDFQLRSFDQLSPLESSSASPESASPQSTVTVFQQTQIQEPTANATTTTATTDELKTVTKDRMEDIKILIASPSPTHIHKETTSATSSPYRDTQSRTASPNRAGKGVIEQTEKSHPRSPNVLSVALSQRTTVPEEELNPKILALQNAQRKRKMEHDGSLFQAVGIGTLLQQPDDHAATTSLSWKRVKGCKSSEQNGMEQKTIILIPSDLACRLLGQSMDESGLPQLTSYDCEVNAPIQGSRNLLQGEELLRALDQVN
structure (smiles),measurement,setting,value
CCOC(=O)c1ccc(C2CCC(NC[C@H](O)COc3ccc(O)c(NS(C)(=O)=O)c3)CC2)cc1 (some centres not stated),outcome,[1],inactive
same,outcome,[2],inactive
same,outcome,[3],inactive
same,outcome,[4],inactive
same,outcome,[5],inactive
same,outcome,[6],inactive
same,outcome,[7],inactive
same,outcome,[8],inactive
same,outcome,[9],inactive
same,outcome,[10],inactive
same,outcome,[11],inactive
same,outcome,[12],inactive
same,outcome,[13],inactive
same,outcome,[14],inactive
same,AC50,[15],2.04 µM (active)
same,outcome,[16],inactive
same,outcome,[17],inactive
same,outcome,[18],inactive
same,outcome,[19],inactive
CC(C)CC(C)(O)C#CC(C)(O)CC(C)C (configuration not stated),outcome,[1],inactive
same,outcome,[2],inactive
same,outcome,[3],inactive
same,outcome,[4],inactive
same,outcome,[5],inactive
same,outcome,[6],inactive
same,outcome,[7],inactive
same,outcome,[8],inactive
same,outcome,[9],inactive
same,outcome,[10],inactive
same,outcome,[11],inactive
same,outcome,[12],inactive
same,outcome,[13],inactive
same,outcome,[14],inactive
same,outcome,[15],inactive
same,outcome,[16],inactive
same,outcome,[17],inactive
same,outcome,[18],inactive
same,outcome,[19],inactive
COc1ccc(/C=C/S(=O)(=O)NC(=O)c2ccc(C)cc2Cl)cc1,AC50,[1],80.8 µM (active)
same,outcome,[2],inactive
same,outcome,[3],inactive
same,outcome,[4],inactive
same,outcome,[5],inactive
same,outcome,[6],inactive
same,outcome,[7],inactive
same,outcome,[8],inactive
same,outcome,[9],inactive
same,outcome,[10],inactive
same,outcome,[11],inactive
same,outcome,[12],inactive
same,outcome,[13],inactive
same,outcome,[14],inactive
same,outcome,[15],inactive
same,outcome,[16],inactive
same,outcome,[17],inactive
same,outcome,[18],inactive
same,outcome,[19],inactive
Cc1ccc(S(=O)(=O)O)cc1C,outcome,[1],inactive
same,outcome,[2],inactive
same,outcome,[3],inactive
same,outcome,[4],inactive
same,outcome,[5],inactive
same,outcome,[20],inactive
same,outcome,[7],inactive
same,outcome,[8],inactive
same,outcome,[9],inactive
same,outcome,[10],inactive
same,outcome,[11],inactive
same,outcome,[12],inactive
same,outcome,[13],inactive
same,outcome,[14],inactive
same,outcome,[15],inactive
same,outcome,[16],inactive
same,outcome,[17],inactive
same,outcome,[18],inactive
same,outcome,[19],inactive
O=C(O)CCN(C1(C(=O)NO)CCCC1)S(=O)(=O)c1ccc(Oc2ccc(F)cc2)cc1,outcome,[1],inactive
same,outcome,[2],inactive
same,outcome,[3],inactive
same,outcome,[4],inactive
same,outcome,[5],inactive
same,outcome,[20],inactive
same,outcome,[7],inactive
same,outcome,[8],inactive
same,outcome,[9],inactive
same,outcome,[10],inactive
same,outcome,[11],inactive
same,outcome,[12],inactive
same,outcome,[13],inactive
same,outcome,[14],inactive
same,outcome,[15],inactive
same,outcome,[16],inactive
same,outcome,[17],inactive
same,outcome,[18],inactive
same,outcome,[19],inactive
O=C(O)c1cccc(Oc2ccccc2)c1,outcome,[1],inactive
same,outcome,[2],inactive
same,outcome,[3],inactive
same,outcome,[4],inactive
same,outcome,[5],inactive
same,outcome,[7],inactive
same,outcome,[8],inactive
same,outcome,[9],inactive
same,outcome,[10],inactive
same,outcome,[11],inactive
same,outcome,[12],inactive
same,outcome,[13],inactive
same,outcome,[14],inactive
same,outcome,[15],inactive
same,outcome,[16],inactive
same,outcome,[17],inactive
same,outcome,[18],inactive
same,outcome,[19],inactive
CC(C)CCCCCCOC(=O)c1ccc(C(=O)OCCCCCCC(C)C)c(C(=O)OCCCCCCC(C)C)c1,outcome,[1],inactive
same,outcome,[3],inactive
same,outcome,[4],inactive
same,outcome,[5],inactive
same,outcome,[6],inactive
same,outcome,[20],inactive
same,outcome,[7],inactive
same,outcome,[8],inactive
same,outcome,[9],inactive
same,outcome,[10],inactive
same,outcome,[11],inactive
same,outcome,[12],inactive
same,outcome,[13],inactive
same,outcome,[14],inactive
same,outcome,[15],inactive
same,outcome,[16],inactive
same,outcome,[17],inactive
same,outcome,[18],inactive
same,outcome,[19],inactive

# From PubChem BioAssay (EPA / NIEHS)
